# Results taken from PubChem BioAssay AID2253 (Southern Research Specialized Biocontainment Screening …, 2010).
# In all, about 2,200 compounds went through this assay and about 1,300 (59%) were called active. No rule for the calls is given here. The set was probably picked from earlier hits. These entries were drawn from the full list. Measured potencies and affinities stand elsewhere.
# Experiment: THP-1 cell cytotoxicity, dose response, cytotoxicity control for Salmonella PhoP regulon inhibitors, S. typhimurium screen hits (AID 2253)
# Settings: THP-1 viability, CellTiter-Glo luminescence, 72 h; series mostly up to 50 µM
row,Structure (SMILES),outcome
1,O=C(NCC(=O)N(c1cccnc1)C(C(=O)NCc1ccco1)c1ccccc1)c1ccco1 (stereo not drawn),inactive
2,COC(=O)c1ccccc1NC(=O)CS(=O)(=O)Cc1nc(-c2ccc(C)cc2)oc1C,inactive
3,COc1ccc(-c2nnn(CC(=O)N(Cc3ccco3)C(C(=O)NCC3CCCO3)c3ccco3)n2)cc1 (stereo not drawn),inactive
4,CSCC[C@H](NC(=O)Nc1ccc(C)cc1)C(=O)O,inactive
5,C=C(C)C1Cc2cc3ccc(=O)oc3cc2O1 (stereo not drawn),inactive
6,CCOC(=O)N1CCC(NC(=O)CCC(=O)c2ccccc2)CC1,inactive
7,COc1ccc(-c2nnc(SCCC(=O)O)n2-c2ccccc2)cc1,inactive
8,Cc1cccnc1NC(=O)CCCN1C(=O)c2ccccc2C1=O,inactive
9,Cc1cccc(C)c1NC(=O)CSc1nnc(NC(=O)CN2CCOCC2)s1,inactive
10,CCCOc1ccc(C(=O)NC(=S)N2CCN(c3cc4c(cc3F)c(=O)c(C(=O)O)cn4CC)CC2)cc1,inactive
11,Nc1nnc(Sc2ccc(Cl)cc2[N+](=O)[O-])s1,inactive
12,c1ccc2oc(SCc3cn4ccccc4n3)nc2c1,inactive
13,NC(=O)c1cnn(Cc2ccc(Cl)cc2)c1N,inactive
14,CC(=O)Cn1cnc2sc(-c3ccccc3)cc2c1=O,inactive
15,Nc1ccc(S(=O)(=O)Nc2ccc(Cl)nn2)cc1,inactive
16,Cc1nc2cc(NC(=O)N3CCN(c4ccccn4)CC3)ccc2o1,inactive
17,Cc1ccc(C(=O)C2COC(=O)C2)cc1 (stereo not drawn),inactive
18,Cc1cc2nn(-c3ccccc3)nc2cc1NC(=O)c1cccs1,inactive
19,COc1cccc(NC(=O)CNC(=O)c2cccs2)c1,inactive
20,O=S(=O)(c1ccc(S(=O)(=O)N2CCN(C/C=C/c3ccccc3)CC2)cc1)N1CCCC1,inactive
21,COCCNC(=O)CSCc1c(F)cccc1Cl,inactive
22,Cc1nc2c(Cl)cccc2c2c1CC(CBr)O2 (stereo not drawn),inactive
23,CN(C)CCNc1nc(-c2ccccc2)nnc1C(F)(F)F,inactive
24,Cc1cccc(C=Nc2ccc3c(c2)oc2ccccc23)c1O,inactive
25,CCNC(=S)NNC(=O)c1ccc(OC(F)F)cc1,inactive

row,Structure (SMILES),outcome
1,Nc1nc(C2CCCCC2)cs1,inactive
2,COc1ccc(C2=Nc3cccc4cccc(c34)N2)cc1,inactive
3,O=S(=O)(NC1=NCCCCC1)c1cccs1,inactive
4,C=CCOc1ccc(CNc2nn[nH]n2)cc1,inactive
5,OCCN(Cc1ccccc1)Cc1ccc(Cl)cc1,inactive
6,CN(C)S(=O)(=O)Nc1ccc(C(=O)O)cc1,inactive
7,CC1CC(C)CN(CCCNC(=O)C2CCC(=O)N2C2CCCC2)C1 (stereo not drawn),inactive
8,CCOCC(=O)Nc1ccc(F)c(F)c1,inactive
9,O=C(Cn1ncc2c(=O)oc3ccccc3c21)N1CCN(c2ccccn2)CC1,inactive
10,Cc1ccccc1C(=O)N(C)Cc1ccccc1,inactive
11,CCOC(=O)c1ccc(N2CCN(c3ccc(F)cc3)CC2)c(NC(=O)Nc2cccc(OC)c2)c1,inactive
12,Cc1ccc2occ(/C=N/O)c(=O)c2c1,inactive
13,O=C(O)C1CCCN1S(=O)(=O)c1ccc2[nH]c(=O)c(=O)[nH]c2c1 (stereo not drawn),inactive
14,O=C(CSc1nnc2n(C3CCCCC3)c(=O)c3ccccc3n12)OC1CCCCC1,inactive
15,Cc1ccc(C(=O)NCC(=O)NCC(=O)OCC(=O)c2ccc([N+](=O)[O-])cc2)cc1,inactive
16,Cc1ccc(S(=O)(=O)NC2=NCN(CCOC(=O)c3ccc([N+](=O)[O-])cc3)CN2)cc1,inactive
17,Nc1ncncc1-c1ccc(Cl)cc1,inactive
18,N#Cc1c(N)nc(SCC(=O)NC2CCCCC2)c(C#N)c1-c1ccc(Cl)cc1,inactive
19,CCn1cc(C(=O)O)c(=O)c2cc(F)c(N3CCN(C(=S)NC(=O)c4cccc(C)c4)CC3)cc21,inactive
20,CN1/C(=C/C=N/NC(=O)c2ccc([N+](=O)[O-])cc2)C(C)(C)c2ccccc21,inactive
21,Clc1ccc(OCCn2ccnc2)c(Br)c1,inactive
22,O=C(COc1ccc(Br)cc1Cl)NC(=O)NCc1ccccc1,inactive
23,COc1cc(C)ccc1OCCCOc1ccccc1Br,inactive
24,Cc1cc(C)c(NC(=S)NC(=O)c2ccc(-c3ccccc3)cc2)c(C)c1,inactive
25,CC(C)Oc1cccc(C(=O)NC(=S)Nc2ccccc2)c1,inactive

row,Structure (SMILES),outcome
1,Nc1cc(=O)[nH]c(=S)n1-c1cccc(C(F)(F)F)c1,inactive
2,Cn1cc(-c2nnnn2-c2cccc(C(F)(F)F)c2)c(C(F)(F)F)n1,inactive
3,Cc1ccc(/C=C/c2nnc(-c3ccc(C)cc3)o2)cc1,inactive
4,COc1ccc(OC)c(NC(=O)c2ccccc2NS(=O)(=O)c2cccc3cccnc23)c1,inactive
5,O=C(CSc1ncn[nH]1)Nc1cccc2ccccc12,inactive
6,COc1ccc(CCN2CC3=C(C2=O)C(c2ccccc2)NC(=O)N3C)cc1OC (stereo not drawn),inactive
7,Cc1ccc(C(=O)COC(=O)CNS(=O)(=O)c2ccccc2)cc1[N+](=O)[O-],inactive
8,O=C(Cc1ccc(Cl)cc1)NNS(=O)(=O)c1ccc([N+](=O)[O-])cc1,inactive
9,O=C(N[C@H](CO)[C@H](O)c1ccc([N+](=O)[O-])cc1)C(Cl)Cl,inactive
10,COc1ccc2nc(-c3ccccc3)cc(OC)c2c1,inactive
11,Cc1ccc(-c2n[nH]c(=S)n2/N=C/c2cc3c(cc2[N+](=O)[O-])OCO3)cc1,inactive
12,Cc1nc2ccccc2c(=O)n1/N=C/c1ccc(N(C)C)cc1,inactive
13,CN(C)c1ccc(/C=N/c2cc(-c3ccccc3)nn2-c2ccccc2)cc1,inactive
14,CO[C@@]1(NC(=O)C2SC(=C(C(N)=O)C(=O)O)S2)C(=O)N2C(C(=O)O)=C(CSc3nnnn3C)CS[C@@H]21 (stereo partly drawn),inactive
15,CCCn1nnc(NC(=O)c2ccc(Br)o2)n1,inactive
16,FC(F)(F)c1cc(C(F)(F)F)c2ccc(Oc3ccccc3)nc2n1,inactive
17,Cc1ccc(NS(=O)(=O)c2ccccc2)c2c1CC(C)(C)O2,inactive
18,O=C1N=c2ccccc2=C1c1[nH]c(=S)[nH]c1O,inactive
19,Cc1ccc(Nc2nc(N)nc(CC#N)n2)cc1,inactive
20,C=CCn1c(SCC(=O)Nc2nnc(CC)s2)nnc1-c1cccnc1,inactive
21,O=C(c1cn(-c2ccccc2)nc1-c1cccnc1)N1CCCCC1,inactive
22,O=C(COC(=O)c1cn(-c2ccccc2)nc1-c1ccccc1)c1cccc([N+](=O)[O-])c1,inactive
23,c1ccc(CSc2snnc2-c2ccccc2)cc1,inactive
